The source made the active and inactive calls.
Columns and labels:
Albumin (Bos taurus) = Albumin (Bos taurus) (UniProt P02769); assay: bovine serum albumin binders on microarray, profiling panel, artefact control for SMM control protein annotation, biochemical, small-molecule microarray, Alexa647 label, 635/667 nm fluorescence (AID 1118); details: BSA-A647 binding, fluorescence 635 nm, higher = more signal;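 note: score merges 667 nm emission intensity and signal-to-noise per printed compound spot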
[1] = small-molecule microarray binders of probe aXIP, primary screen, biochemical, NeuroSMM set, 635/667 nm fluorescence (AID 1119); details: higher = more signal, called active from +8 up or from −8 down;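 note: probe is the protein aXip251-270 applied at 1 µg/mL to compound-printed slides; binding of probe to printed compounds measured as 667 nm fluorescence plus signal to noise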
[2] = small-molecule binders of probe aNOTCH3, primary screen, biochemical, small-molecule microarray, 635/667 nm fluorescence (AID 1120); details: higher = more signal;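 note: probe is a biotin-tagged antibody raised against NOTCH3 rather than NOTCH3 protein; score merges spot fluorescence near 667 nm with spot signal to noise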
[3] = small-molecule binders of probe aNOTCH2, primary screen, biochemical, small-molecule microarray, 635/667 nm fluorescence (AID 1121); details: higher = more signal;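 note: score merges feature fluorescence read at 667 nm with its signal to noise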
[4] = molecular target: Carbonic anhydrase 2 (Homo sapiens) (UniProt P00918); assay: CAII small-molecule binders, profiling panel, biochemical, small-molecule microarray, Alexa647-labelled CAII (AID 1122); details: CAII-A647 binding fluorescence, higher = more signal
[5] = COS7 lysate on small-molecule microarray, probe aHis, 635 nm (AID 1123); details: COS7 cell lysate, fluorescence, higher = more signal;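 note: z-score combines 667nm fluorescence intensity with signal-to-noise per printed compound spot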
[6] = compound binding in COS7 lysate, probe aLAP1, primary screen, cell lysate, small-molecule microarray (AID 1124); details: probe aLAP1, fluorescence, higher = more signal;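 note: lysate comes from COS7 cells expressing LAP1 and is applied at 0.3 µg/mL; score merges spot fluorescence near 667 nm with signal-to-noise over triplicate slides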
Sam68 (KHDRBS1) = assay: Sam68 small-molecule binders, primary screen, biochemical, small-molecule microarray, 635 nm fluorescence (AID 1125); details: small-molecule microarray binding, higher = more signal;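 note: score merges 667 nm channel intensity with signal to noise over triplicate slides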
[7] = tested on: Chordin-like protein 2 (CHRDL2); assay: CHRDL2 small-molecule binders, primary screen, biochemical, small-molecule microarray, 635 nm fluorescence (AID 1126); details: small-molecule microarray binding, fluorescence 635 nm; higher = more signal;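 note: printed compound slides probed with Chrdl2 protein at 4 µg/mL for 1 h at 4 C; score merges 667 nm emission intensity with signal to noise over three replicate slides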
[8] = molecular target: Concanavalin-A (Canavalia ensiformis) (UniProt P02866); assay: ConA small-molecule binders, primary screen, artefact control for SMM control protein annotation, biochemical, small-molecule microarray, Alexa647 label, 635 nm (AID 1127); details: ConA-A647 binding fluorescence, higher = more signal;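 note: z combines 667 nm emission intensity with signal-to-noise across three replicate slides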
[9] = anti-His antibody binders, primary screen, artefact control for SMM control protein annotation, biochemical, small-molecule microarray, 635 nm fluorescence (AID 1128); details: anti-His Alexa647 antibody binding, higher = more signal;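 note: score merges feature fluorescence with signal-to-noise for each printed compound spot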
[10] = tested on: Human papillomavirus type 1a E7 protein (residues 1-88); assay: HPV1a E7 small-molecule binders, primary screen, biochemical, small-molecule microarray, residues 1-88, 635 nm (AID 1129); details: small-molecule microarray binding, fluorescence 635 nm; higher = more signal
[11] = molecular target: Focal adhesion kinase 1 (Homo sapiens) (UniProt Q05397); assay: small-molecule microarray binders of FAK, primary screen, biochemical, 635/667 nm fluorescence, BSA, DTT (AID 1130); details: PTK2 binding, 635 nm fluorescence, higher = more signal;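 note: composite of spot emission at 667 nm and signal to noise over triplicate slides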
[12] = tested on: Fibrinogen (Alexa647-labelled); assay: fibrinogen binders on compound microarrays, profiling panel, artefact control for SMM control-protein annotation, biochemical, small-molecule microarray, 635/667 nm fluorescence (AID 1131); details: fibrinogen-A647 binding fluorescence, higher = more signal;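 note: z-score merges 667 nm fluorescence with per-spot signal-to-noise over triplicate slides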
[13] = molecular target: Follistatin (Homo sapiens) (UniProt P19883); assay: follistatin binders on small-molecule microarrays, primary screen, biochemical, small-molecule microarray, 635/667 nm fluorescence (AID 1132); details: FST binding, 635 nm fluorescence, higher = more signal
[14] = molecular target: Fibroblast growth factor 2 (Homo sapiens) (UniProt P09038); assay: FGF2 binders on small-molecule microarrays, primary screen, biochemical, small-molecule microarray, 635/667 nm fluorescence (AID 1133); details: small-molecule microarray binding, FGF2, fluorescence 635/667; higher = more signal
[15] = mitochondrial membrane potential change in A549 cells, profiling panel, cell-based, JC-1 fluorescence, basal, 24 h, 100 nL (AID 1138); details: higher = more signal;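 note: A549 lung adenocarcinoma cells under basal conditions with no added stimulus; test concentration not given here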
Lefty1 = Lefty1 binders on small-molecule microarrays, primary screen, biochemical, small-molecule microarray, 635/667 nm fluorescence (AID 1139); details: small-molecule microarray binding, fluorescence 635/667; higher = more signal
[16] = tested on: wheat germ agglutinin (Triticum aestivum), Alexa647-labelled; assay: wheat germ agglutinin binders on compound microarrays, profiling panel, artefact control for SMM control-protein annotation, biochemical, small-molecule microarray, 635/667 nm fluorescence (AID 1140); details: WGA-A647 binding, 635 nm fluorescence, higher = more signal;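 note: score merges 667 nm feature emission with signal to noise over triplicate slides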
[17] = molecular target: Luciferin 4-monooxygenase (Photinus pyralis) (UniProt P08659); assay: firefly luciferase enzyme inhibitors, primary screen, biochemical, luminescence, purified enzyme, 2006 set (AID 1141); details: SteadyGlo luminescence, 30 min, higher = more signal, called active from +8 up or from −8 down;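 note: cell-free assay with purified firefly luciferase at 100 ng per well in PBS; test concentration not given here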
Chain of Luciferin 4-monooxygenase (Photinus pyralis) (P08659 whole entry, looked up): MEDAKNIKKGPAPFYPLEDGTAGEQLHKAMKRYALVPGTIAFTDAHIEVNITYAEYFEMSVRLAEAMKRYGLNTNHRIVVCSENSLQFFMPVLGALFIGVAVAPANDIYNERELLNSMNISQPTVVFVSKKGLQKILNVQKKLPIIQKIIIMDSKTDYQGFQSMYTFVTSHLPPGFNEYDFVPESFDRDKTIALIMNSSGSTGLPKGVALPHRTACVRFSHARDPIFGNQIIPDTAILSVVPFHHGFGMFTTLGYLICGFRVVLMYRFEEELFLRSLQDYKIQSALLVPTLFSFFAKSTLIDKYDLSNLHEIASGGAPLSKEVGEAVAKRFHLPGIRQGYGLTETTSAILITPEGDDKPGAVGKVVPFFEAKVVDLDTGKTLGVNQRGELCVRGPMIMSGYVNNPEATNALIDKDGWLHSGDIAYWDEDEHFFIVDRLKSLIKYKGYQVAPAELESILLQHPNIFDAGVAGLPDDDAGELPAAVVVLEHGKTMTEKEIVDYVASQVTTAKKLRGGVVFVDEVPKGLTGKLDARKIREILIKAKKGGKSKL

Chain of Focal adhesion kinase 1 (Homo sapiens) (Q05397 whole entry, looked up): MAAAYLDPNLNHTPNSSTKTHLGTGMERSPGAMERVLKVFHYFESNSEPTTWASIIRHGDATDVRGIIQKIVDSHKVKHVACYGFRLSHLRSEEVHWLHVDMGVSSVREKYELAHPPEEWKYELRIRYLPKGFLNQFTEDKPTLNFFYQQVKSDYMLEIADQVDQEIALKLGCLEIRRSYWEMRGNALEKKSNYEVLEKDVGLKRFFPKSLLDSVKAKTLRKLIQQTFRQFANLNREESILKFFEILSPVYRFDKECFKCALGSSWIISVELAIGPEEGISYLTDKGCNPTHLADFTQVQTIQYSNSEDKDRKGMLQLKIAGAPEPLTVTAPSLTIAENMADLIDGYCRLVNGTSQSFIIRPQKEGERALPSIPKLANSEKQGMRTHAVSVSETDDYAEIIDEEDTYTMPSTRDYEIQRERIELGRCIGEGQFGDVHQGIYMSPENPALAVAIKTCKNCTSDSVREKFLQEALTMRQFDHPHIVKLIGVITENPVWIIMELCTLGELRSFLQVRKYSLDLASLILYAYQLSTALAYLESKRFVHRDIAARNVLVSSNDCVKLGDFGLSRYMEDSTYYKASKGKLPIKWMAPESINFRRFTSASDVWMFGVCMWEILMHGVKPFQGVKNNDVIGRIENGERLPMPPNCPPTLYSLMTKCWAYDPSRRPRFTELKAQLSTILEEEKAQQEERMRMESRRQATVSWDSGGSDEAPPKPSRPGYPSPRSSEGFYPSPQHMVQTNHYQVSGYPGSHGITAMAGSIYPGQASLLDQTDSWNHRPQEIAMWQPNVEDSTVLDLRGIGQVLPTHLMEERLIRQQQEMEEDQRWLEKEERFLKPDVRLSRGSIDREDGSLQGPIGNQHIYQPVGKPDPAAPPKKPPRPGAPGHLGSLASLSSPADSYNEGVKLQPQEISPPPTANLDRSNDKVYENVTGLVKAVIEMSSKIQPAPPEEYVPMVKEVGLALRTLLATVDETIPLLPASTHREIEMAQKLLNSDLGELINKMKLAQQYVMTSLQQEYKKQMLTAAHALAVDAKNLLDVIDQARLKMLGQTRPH
Chain of Follistatin (Homo sapiens) (P19883 whole entry, looked up): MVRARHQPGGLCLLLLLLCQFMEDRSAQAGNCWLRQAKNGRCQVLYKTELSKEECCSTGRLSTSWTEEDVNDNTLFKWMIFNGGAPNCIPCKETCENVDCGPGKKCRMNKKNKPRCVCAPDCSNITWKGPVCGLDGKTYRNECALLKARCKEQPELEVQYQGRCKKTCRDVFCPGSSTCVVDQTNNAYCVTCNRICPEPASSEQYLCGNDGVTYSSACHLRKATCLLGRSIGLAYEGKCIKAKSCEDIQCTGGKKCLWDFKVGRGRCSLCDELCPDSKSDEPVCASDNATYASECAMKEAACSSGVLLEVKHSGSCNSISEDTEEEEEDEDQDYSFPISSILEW
Chain of Concanavalin-A (Canavalia ensiformis) (P02866 whole entry, looked up): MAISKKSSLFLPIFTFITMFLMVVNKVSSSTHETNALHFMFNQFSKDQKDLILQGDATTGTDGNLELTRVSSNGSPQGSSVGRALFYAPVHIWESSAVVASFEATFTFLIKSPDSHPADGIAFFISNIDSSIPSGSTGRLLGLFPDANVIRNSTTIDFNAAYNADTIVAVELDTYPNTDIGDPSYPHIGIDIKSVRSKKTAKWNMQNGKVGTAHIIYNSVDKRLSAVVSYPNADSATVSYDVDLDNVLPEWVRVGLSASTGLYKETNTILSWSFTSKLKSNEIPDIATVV
Chain of Albumin (Bos taurus) (P02769 whole entry, looked up): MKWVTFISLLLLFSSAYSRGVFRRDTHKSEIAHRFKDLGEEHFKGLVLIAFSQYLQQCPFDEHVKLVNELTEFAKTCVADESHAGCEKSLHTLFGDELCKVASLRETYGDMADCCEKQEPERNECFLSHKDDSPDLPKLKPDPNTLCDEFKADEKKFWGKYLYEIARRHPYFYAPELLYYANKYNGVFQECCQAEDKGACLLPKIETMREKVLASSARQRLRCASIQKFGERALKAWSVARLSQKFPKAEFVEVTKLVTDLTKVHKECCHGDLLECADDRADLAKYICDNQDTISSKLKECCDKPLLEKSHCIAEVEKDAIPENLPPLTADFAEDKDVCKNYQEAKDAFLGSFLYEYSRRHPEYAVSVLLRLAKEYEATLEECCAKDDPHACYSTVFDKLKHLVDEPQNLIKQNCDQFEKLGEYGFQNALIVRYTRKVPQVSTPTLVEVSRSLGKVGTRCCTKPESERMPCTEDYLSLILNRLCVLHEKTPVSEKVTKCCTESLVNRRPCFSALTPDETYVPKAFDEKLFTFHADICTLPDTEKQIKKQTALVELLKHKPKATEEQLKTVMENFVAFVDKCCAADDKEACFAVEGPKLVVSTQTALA
Chain of Fibroblast growth factor 2 (Homo sapiens) (P09038 whole entry, looked up): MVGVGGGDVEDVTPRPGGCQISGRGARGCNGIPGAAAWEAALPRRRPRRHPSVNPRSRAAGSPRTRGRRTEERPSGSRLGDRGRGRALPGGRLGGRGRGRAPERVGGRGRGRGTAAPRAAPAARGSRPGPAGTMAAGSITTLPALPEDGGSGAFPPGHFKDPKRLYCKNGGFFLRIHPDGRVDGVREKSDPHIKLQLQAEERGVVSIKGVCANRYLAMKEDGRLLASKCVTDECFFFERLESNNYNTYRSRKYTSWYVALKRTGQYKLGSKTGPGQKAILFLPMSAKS

Compound	composite z-score (Albumin (Bos taurus))	composite Z-score [1]	composite z-score [2]	composite z-score [3]	composite z-score [4]	composite z-score [5]	composite z-score [6]	composite z-score (Sam68 (KHDRBS1))	composite z-score [7]	composite z-score [8]	composite z-score [9]	composite z-score [10]	composite z-score [11]	composite z-score [12]	composite z-score [13]	composite z-score [14]	z-score [15]	composite z-score (Lefty1)	composite z-score [16]	z-score [17]
OC[C@H]1O[C@H](C#Cc2ccccc2)C=C[C@@H]1O	0.475	0.131 (inactive)	-0.0647	-0.101	-0.0795	0.171	-0.647	0.0701	0.622	0.341	-0.0558	0.202	0.0213	0.624	0.634	0.147	0.462	0.409	0.189	-1.47 (inactive)
CC(C)CON=C1C[C@@H](O)[C@@H](O)[C@@H]2[C@@H]3C(=O)N(Cc4ccc5c(c4)OCO5)C(=O)[C@@H]3CC[C@@H]12	0.713	0.311 (inactive)	-0.179	-0.0891	0.614	0.862	-0.0121	0.853	-0.0113	0.922	0.918	0.245	0.227	0.655	0.0087	1.22	0.0679	-0.0226	0.0667	0.966 (inactive)
CC(C)=NOC[C@@H](O)[C@H]1O[C@@H]2OC(C)(C)O[C@@H]2[C@H]1O	0.255	0.559 (inactive)	-0.349	-0.273	-0.0402	1.85	0.116	0.968	0.537	0.929	-0.0333	0.491	0.17	0.0104	0.464	0.57	0.225	0.507	0.0212	-0.394 (inactive)
CC(=O)OC[C@H]1O[C@@H](ON=C(C)C)[C@H](OC(C)=O)[C@@H](OC(C)=O)[C@@H]1OC(C)=O	-0.727	-1.02 (inactive)	-0.0178	-0.0272	-0.755	-0.775	0.694	-0.743	-0.736	-1.09	0.759	-1.41	-0.242	-0.515	-1.27	-0.109	-0.191	-1.03	-0.88	0.316 (inactive)
CCN1C(=O)[C@H]2[C@H]3[C@H](O)[C@H](O)CC(=NO[C@H](C)c4cn([C@H](CO)Cc5ccccc5)nn4)[C@@H]3CC[C@H]2C1=O	0.818	0.444 (inactive)	0.0539	-0.135	0.412	0.785	1.39	1.1	-0.0064	1.05	3.76	1.07	0.454	0.932	0.758	0.474	-0.00321	0.734	1.15	0.275 (inactive)
CCc1cc2c(nc1CC)CCN(CCC(C)=NOCC[C@@H]1C=C[C@H](OC(C)=O)[C@@H](COC(C)=O)O1)C2	0.466	0.497 (inactive)	0.493	-0.0798	0.0943	-0.119	0.277	1.23	0.412	0.446	0.345	-0.19	0.174	-0.0226	0.823	0.273	0.677	1.18	0.0479	0.855 (inactive)
O=C1[C@H]2[C@H]3[C@H](O)[C@H](O)CC(=NO[C@@H]4O[C@H](CO)[C@@H](O)[C@H](O)[C@H]4O)[C@@H]3CC[C@H]2C(=O)N1c1cccc(Oc2ccccc2)c1	0.29	-0.65 (inactive)	-0.0391	-0.104	-0.0428	0.109	0.106	0.324	0.775	0.588	0.13	0.542	0.0405	0.578	0.858	0.948	-0.728	0.879	0.335	0.825 (inactive)
O=C1[C@H]2[C@H]3[C@H](O)[C@H](O)CC(=NOCc4ccccc4)[C@H]3CC[C@H]2C(=O)N1C1CCCCC1	0.487	0.447 (inactive)	-0.0744	-0.14	0.505	0.596	-0.438	0.734	0.318	0.921	0.992	0.944	0.041	1	0.28	0.479	0.436	0.355	0.971	0.18 (inactive)
CCOC(=O)[C@H](Cc1ccccc1)NC(=O)CCC1CC(OC(=O)NCc2cccc3ccccc23)CC2(CCCC(COC(=O)NCCc3ccccc3OC)O2)O1 (stereo not given in full)	0.49	-0.564 (inactive)	0.121	-0.126	0.224	0.474	-0.114	1.19	0.241	0.879	0.704	0.79	0.201	0.287	0.798	0.793	-0.538	0.99	0.404	0.821 (inactive)
CON=C(C)CCN1CCCCc2nc(C)c(C)cc21	-0.16	0.414 (inactive)	0.245	0.0207	0.53	-0.0845	-0.244	0.119	0.873	-0.116	0.229	-0.27	0.145	0.582	0.925	0.644	1.19	1.05	0.495	-0.518 (inactive)
C#CCCCON=C1C[C@@H](O)[C@@H](O)[C@@H]2[C@@H]3C(=O)N(C[C@@H]4CCCO4)C(=O)[C@@H]3CC[C@H]12	0.541	1.11 (inactive)	-0.0662	-0.115	0.239	0.335	0.142	0.63	0.249	0.732	0.185	0.508	0.235	0.509	0.669	0.103	-0.544	0.388	0.0691	0.451 (inactive)
